Source: the supplement of paper PMC9262897, “Low-cost anti-mycobacterial drug discovery using engineered E. coli” (Nature Communications, 2022)
Structures can show the parent of a compound that is named as a salt. ± gives the standard deviation of the averaged measurements.

Key:
Test in all cases: growth (OD600 after 10 h); higher = more growth (less inhibition)
[1] = tested on: E. coli TESEC Alr+ wild-type control; conditions: compound 0.1 mM; raw OD600 reference: median of DMSO wells 0.241, cell-free background 0.041
Procedure: (§1)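 TESEC Mtb Alr E. coli, or the Alr+ wild-type control, in 384-well plates with Prestwick library compounds at 0.1 mM and 1% DMSO, across arabinose induction levels of 1E3 to 1E7 nM. Growth is read as OD600 after 10 h at 37 °C in triplicate biological replicates.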

E. coli TESEC Mtb Alr [2] = conditions: compound 0.1 mM
Procedure: as §1

E. coli TESEC Mtb Asd = conditions: compound 0.1 mM
Procedure: (§2)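 TESEC E. coli strains in which the native enzyme is deleted and replaced by arabinose-inducible Mtb Asd, DapB, CysH or TrpD, each grown in its selective medium. Strains were screened against the Prestwick library at 0.1 mM and 1% DMSO in 384-well format at low and high arabinose induction. Growth is read as OD600 after 10 h in triplicate.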

E. coli TESEC Mtb DapB = conditions: compound 0.1 mM
Procedure: as §2

[3] = tested on: E. coli TESEC Alr+ wild-type control; conditions: compound 0.1 mM; raw OD600 reference: median of DMSO wells 0.49, cell-free background 0.052
Procedure: (§3)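 TESEC Mtb Alr E. coli (ΔaraC ΔtolC ΔentC Δalr ΔdadX, arabinose-inducible Mtb Alr) or the Alr+ wild-type control strain, grown in defined M9-fructose medium without D-alanine in 96-well plates with Prestwick library compounds at 0.1 mM and 1% DMSO. Low Alr induction is 0.1 µM arabinose and high induction is 10 mM arabinose.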

E. coli TESEC Mtb Alr [4] = conditions: compound 0.1 mM; remark: listed apart in the source
Procedure: as §3

[5] = arabinose 1000 nM, raw OD600 reference: median of DMSO wells 0.294, cell-free background 0.041
[6] = arabinose 10000 nM, raw OD600 reference: median of DMSO wells 0.264, cell-free background 0.041
[7] = arabinose 100000 nM, raw OD600 reference: median of DMSO wells 0.201, cell-free background 0.041
[8] = arabinose 1000000 nM, raw OD600 reference: median of DMSO wells 0.193, cell-free background 0.041
[9] = arabinose 10000000 nM, raw OD600 reference: median of DMSO wells 0.146, cell-free background 0.041
[10] = arabinose induction (level): High, raw OD600 reference: median of DMSO wells 0.331, cell-free background 0.041
[11] = arabinose induction (level): Low, raw OD600 reference: median of DMSO wells 0.417, cell-free background 0.041
[12] = arabinose induction (level): High, raw OD600 reference: median of DMSO wells […], cell-free background 0.041
[13] = arabinose induction (level): Low, raw OD600 reference: median of DMSO wells 0.227, cell-free background 0.041
[14] = arabinose 100 nM, raw OD600 reference: median of DMSO wells 0.413, cell-free background 0.052
[15] = arabinose 10000000 nM, raw OD600 reference: median of DMSO wells […], cell-free background 0.052

Structure (SMILES)	growth [1]	growth (E. coli TESEC Mtb Alr [2]; [5])	growth (E. coli TESEC Mtb Alr [2]; [6])	growth (E. coli TESEC Mtb Alr [2]; [7])	growth (E. coli TESEC Mtb Alr [2]; [8])	growth (E. coli TESEC Mtb Alr [2]; [9])	growth (E. coli TESEC Mtb Asd; [10])	growth (E. coli TESEC Mtb Asd; [11])	growth (E. coli TESEC Mtb DapB; [12])	growth (E. coli TESEC Mtb DapB; [13])	growth [3]	growth (E. coli TESEC Mtb Alr [4]; [14])	growth (E. coli TESEC Mtb Alr [4]; [15])
CN(C)CCC(c1ccc(Cl)cc1)c1ccccn1 (stereo not drawn) [Chlorpheniramine maleate]	0.22 ± 0.0024	0.264 ± 0.022	0.259 ± 0.0028	0.18 ± 0.018	0.162 ± 0.0019	0.135 ± 0.0055	0.291 ± 0.091	0.399 ± 0.061	0.187 ± 0.012	0.23 ± 0.0095	0.466 ± 0.037	0.4277 ± 0.0018	0.325 ± 0.01
CCCNCC(O)COc1ccccc1C(=O)CCc1ccccc1 (stereo not drawn) [Propafenone hydrochloride]	0.201 ± 0.0092	0.241 ± 0.019	0.281 ± 0.012	0.176 ± 0.015	0.124 ± 0.0027	0.155 ± 0.006	0.144 ± 0.007	0.345 ± 0.02	0.173 ± 0.01	0.185 ± 0.015	0.452 ± 0.022	0.412 ± 0.009	0.285 ± 0.0058
CN(C)CCc1c[nH]c2ccc(Cn3cncn3)cc12 [Rizatriptan benzoate]	0.24 ± 0.0036	0.2899 ± 0.0026	0.258 ± 0.00081	0.198 ± 0.0062	0.213 ± 0.022	0.141 ± 0.006	0.337 ± 0.057	0.417 ± 0.051	0.193 ± 0.0065	0.211 ± 0.015	0.633 ± 0.061	0.408 ± 0.012	0.34 ± 0.0085
CC(=O)OC(C)C[N+](C)(C)C (stereo not drawn) [Methacholine chloride]	0.238 ± 0.0071	0.282 ± 0.0064	0.269 ± 0.0094	0.171 ± 0.011	0.187 ± 0.0089	0.134 ± 0.0072	0.361 ± 0.092	0.428 ± 0.025	0.2263 ± 0.0013	0.243 ± 0.023	0.466 ± 0.066	0.413 ± 0.021	0.361 ± 0.015
COc1ccc(-c2cc(=O)c3c(O)cc(O[C@@H]4O[C@H](CO[C@@H]5O[C@@H](C)[C@H](O)[C@@H](O)[C@H]5O)[C@@H](O)[C@H](O)[C@H]4O)cc3o2)cc1O [Diosmin]	0.296 ± 0.0078	0.334 ± 0.01	0.277 ± 0.0034	0.248 ± 0.011	0.192 ± 0.013	0.1645 ± 0.00064	0.421 ± 0.085	0.358 ± 0.04	0.225 ± 0.016	0.243 ± 0.017	0.578 ± 0.14	0.437 ± 0.026	0.426 ± 0.065
CNCC(O)c1ccc(OC(=O)C(C)(C)C)c(OC(=O)C(C)(C)C)c1 (stereo not drawn) [Dipivefrin hydrochloride]	0.171 ± 0.01	0.239 ± 0.018	0.255 ± 0.011	0.164 ± 0.016	0.0939 ± 0.0013	0.142 ± 0.004	0.174 ± 0.029	0.269 ± 0.048	0.188 ± 0.023	0.167 ± 0.0099	0.394 ± 0.018	0.391 ± 0.022	0.19 ± 0.014
